# The campaign covered roughly 190,000 compounds. About 1,300 (0.68%) were called active. No stated cut-off is given here; in the data, active means inhibition above about 50%; inactive means the rest. Many of the other results were omitted from the sample, so actives are more common in it than they were.
# Molecular target: Mannose-6-phosphate isomerase (Homo sapiens) (UniProt P34949)
# Test: MPI inhibition at elevated mannose 6-phosphate – biochemical, fluorescence intensity, high mannose 6-phosphate, primary screen (AID 1220)
# Settings: recombinant PMI enzyme, coupled fluorescence intensity; at 20 µM; hits give high values
# Chain of Mannose-6-phosphate isomerase (Homo sapiens) (P34949 whole entry, looked up): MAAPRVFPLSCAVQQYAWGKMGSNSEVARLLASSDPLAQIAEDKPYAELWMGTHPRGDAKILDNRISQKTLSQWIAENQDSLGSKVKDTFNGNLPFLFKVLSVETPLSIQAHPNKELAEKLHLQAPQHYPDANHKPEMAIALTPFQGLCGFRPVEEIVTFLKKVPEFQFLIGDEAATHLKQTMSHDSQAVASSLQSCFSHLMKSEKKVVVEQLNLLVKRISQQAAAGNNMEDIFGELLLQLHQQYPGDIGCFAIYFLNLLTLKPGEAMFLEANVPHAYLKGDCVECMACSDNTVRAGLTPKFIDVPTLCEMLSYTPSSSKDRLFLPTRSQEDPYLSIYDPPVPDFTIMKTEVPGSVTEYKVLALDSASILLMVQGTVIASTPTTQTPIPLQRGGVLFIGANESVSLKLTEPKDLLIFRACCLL
row,Compound,inhibition
1,N/C(=N\OC(=O)c1cc(Cl)ccc1Cl)c1ccccn1,-10.6% (inactive)
2,CN=c1scc(-c2cccs2)n1/N=C/c1ccc(O)c(O)c1O,34.6% (inactive)
3,COc1ccc(NC(=S)Nc2ccc(N(C)C(C)=O)cc2)cc1,17.5% (inactive)
4,CCN1C(=O)c2cccc3c(S(=O)(=O)NCc4ccco4)ccc1c23,63% (active)
5,COc1ccc(/C=C2\CC/C(=C\c3ccc(OC)cc3OC)C2=O)c(OC)c1,13.5% (inactive)
6,O=c1oc(-c2cccs2)nc2ccc(Br)cc12,-3% (inactive)
7,CCOC(=O)c1c(-c2cccc([N+](=O)[O-])c2)csc1NC(=O)C1CC1,40.4% (inactive)
8,COC(=O)c1ccccc1NC(=S)N1CCN(c2ccccn2)CC1,5.5% (inactive)
9,CCC(=O)Nc1ccc(Cl)c(NC(=O)c2ccc(Br)o2)c1,1.8% (inactive)
10,CCNc1nc(NCC)nc(C(=O)NN)n1,-16.1% (inactive)
11,Cc1ccc(CCNC(=O)C2CCCN(C(=O)N(C)C)C2)cc1 (stereo not given),-6.4% (inactive)
12,CC1(C)C(=O)N(OCc2ccccc2)C(C)(C)C(=O)N1OCc1ccccc1,-1.9% (inactive)
13,COc1cccc(CNC(=O)CC(NC(C)=O)c2ccccc2)c1 (stereo not given),1% (inactive)
14,CCCCN(CC)CCNC(=O)CCC(=O)Nc1ccc2nc(N3CCN(C)CC3)cc(C)c2c1,58.2% (active)
15,CCCc1ccc(-c2cc(N)n[nH]2)cc1,-0.8% (inactive)
16,COc1cccc2cc(-c3ccnc(N)n3)oc12,18.3% (inactive)
17,O=C1Nc2ccccc2Oc2cc([N+](=O)[O-])cc(Oc3ccccc3)c21,-3.2% (inactive)
18,CCOC(=O)c1cc2c(ccn2C)n1CC(=O)N(C)C,44.7% (inactive)
19,C=CCOc1c(Cl)cc(CNc2ccc(C)c(Cl)c2)cc1OC,12.6% (inactive)
20,CCOc1cc(C(=O)N2CCN(c3ccc(C(C)=O)cc3)CC2)cc(OCC)c1OCC,6.8% (inactive)
21,CCOc1cc(/C=C2\C(=O)N(CCc3ccc(OC)c(OC)c3)C(C)=C2C(=O)OC)ccc1O,50.6% (active)
22,O=C(O)C1=C[C@@H](c2csc3ccccc23)C[C@@H](OCCCCO)O1,1.5% (inactive)
23,CC(=O)c1ccc(N2CCN(c3ccc(C(N)=O)cc3[N+](=O)[O-])CC2)cc1,-10.4% (inactive)
24,COc1ccc(C(=O)Nc2cc(OC)cc(OC)c2)cc1,10% (inactive)
25,O=C(O)C1C2CCC(O2)C1C(=O)Nc1cccc(F)c1 (stereo not given),-3.7% (inactive)

row,Compound,inhibition
1,CCN(CC)S(=O)(=O)c1ccc(Cl)c(NC(=O)c2ccc(C#N)cc2)c1,-3.1% (inactive)
2,Cc1cccc(C)c1NC(=O)C1=C(O)c2sccc2N(C)S1(=O)=O,2.2% (inactive)
3,O=C(COC(=O)c1cccs1)Nc1cc(S(=O)(=O)N2CCOCC2)ccc1Cl,-2.3% (inactive)
4,COc1ccc(N2CCN(C(c3cccs3)C(C)NS(=O)(=O)c3ccccc3)CC2)cc1 (stereo not given),20.1% (inactive)
5,CCOc1ccc2[nH]c(=O)c(CN(CCO)C(=O)c3ccccc3F)cc2c1,-1% (inactive)
6,CCN(CC)c1ccc(NC2=C(Cl)C(=O)c3ccccc3C2=O)cc1,56.9% (active)
7,COc1ccc(C(=O)NCc2nnc(SCC(=O)Nc3cccc(F)c3)o2)cc1,-10.6% (inactive)
8,CCCC(=Nc1ccc(N)cc1)C1=C(O)C(C(=O)OC)C(C)(C)CC1=O (stereo not given),28.8% (inactive)
9,Cc1ccc(NS(=O)(=O)c2ccc(Br)s2)nc1,66.2% (active)
10,NS(=O)(=O)c1ccc(C(=O)O)cc1,-8% (inactive)
11,Cc1cccc(N2CCN(C(=S)Nc3ccc4nc(N5CCN(C)CC5)cc(C)c4c3)CC2C)c1 (stereo not given),17.5% (inactive)
12,CCc1ccccc1NC(=O)c1cccc(Oc2ccc([N+](=O)[O-])cc2Cl)c1,6.1% (inactive)
13,Cc1cnc(C(=O)N2CCCC(C(=O)c3ccc(C(C)(C)C)cc3)C2)cn1 (stereo not given),5.6% (inactive)
14,COc1cc(C(=O)NCCSc2ccc(Br)cc2)cc(OC)c1OC,5.3% (inactive)
15,Cc1ccccc1N=Nc1ccc(O)c2ncccc12,31.3% (inactive)
16,O=C(Oc1ccc2ccc(O)cc2c1)C1CCCCC1,55% (active)
17,Cc1nn(-c2ccccn2)c2c1C(c1ccccn1)C1=C(CCCC1=O)N2 (stereo not given),0.2% (inactive)
18,CC1CCc2c(C(=O)Oc3cccc(-n4cnnn4)c3)csc2C1 (stereo not given),15.6% (inactive)
19,COc1ccc(C=O)cc1COc1ccccc1F,8.1% (inactive)
20,Nc1ccc2nc(C3CCCCC3)[nH]c2c1,32.3% (inactive)
21,Cn1c(CN2CCCC2)nc2cc(NC(=O)c3cccs3)ccc21,-21.8% (inactive)
22,COc1cnc(-c2ccccn2)nc1Oc1ccccc1,12.7% (inactive)
23,O=C(COC(=O)c1ccncc1)Nc1cc(Cl)ccc1Cl,93.2% (active)
24,CC(=O)N(C)c1ccc(NC(=S)Nc2cccc3ccccc23)cc1,55.1% (active)
25,O=C1c2ccccc2C(Nc2ccc3c(c2)OCO3)N1Cc1ccco1 (stereo not given),57.7% (active)
